Among all 330,000 compounds or so, about 960 (0.29%) were called active. Shown is part of a subset that was picked to be rich in actives. Unmarked numbers belong to inactive results.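 The calls were made as follows: active = compounds whose signal lies at least 3.5 SD above the mean of all wells on their plate; inactive = the rest.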
Assay: inducers of MIN6 beta-cell proliferation, primary screen, ATP luminescence, uHTS (AID 2380);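 also: 0% = DMSO-treated cells in low-serum medium and 100% = 10% serum control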
Conditions: MIN6 cells proliferation, ATPlite luminescence, 48 h; at 10 µM; hits give high values; 100% = growth in 10% serum; cells starved in 0.2% serum

Point of comparison: `CCc1ccc(S(=O)(=O)NCC(O)COc2ccc(OC)cc2)cc1` (configuration not stated), proliferation 1.69%. Against it:
- Cc1cc(C)c(S(=O)(=O)NCC2CCC(C(=O)NCc3ccc4c(c3)OCO4)CC2)c(C)c1 (configuration not stated) — lower, -1.16%
- O=C(CN1CCN(c2ccc(Cl)cc2)CC1)c1ccccc1 — lower, -0.29%
- COc1ccc(CN2CCNC(=O)C2CC(=O)NCc2cn[nH]c2-c2ccccc2)c(F)c1 (configuration not stated) — lower, 0.21%
- Cc1ccc2c(c1)N(S(=O)(=O)c1cc(-c3cc(C)no3)ccc1C)CCO2 — lower, -6.66%
- CCOC(=O)C1=C(C)OC(N)=C(C#N)C1c1cncc(-c2ccc(F)cc2)c1 (configuration not stated) — lower, -3.32%
- C=CCOC(=O)C1=C(C)OC(N)=C(C#N)C1c1ccc(F)cc1 (configuration not stated) — lower, -0.46%
- CC(=O)NC(C)(C)C1CC=C(C)/C(=N\O)C1 (configuration not stated) — lower, -0.3%
- CCOC(=O)c1c(NC(=O)CCl)sc(C(=O)N(CC)CC)c1C — lower, -3.42%
- CCOC(=O)c1sc(NC(=O)CCN2CCOCC2)c(C(=O)OCC)c1C — lower, -6.14%
- NC(=O)c1nsc(C(=O)N(CCCN2CCOCC2)C(C(=O)NC2CCCCC2)c2ccc(Cl)cc2)c1N (configuration not stated) — lower, 0%
- Cc1noc(COc2ccccc2OCc2onc(C)c2Cl)c1Cl — lower, -3.09%
- O=[N+]([O-])c1ccc2c(c1)C(O)n1nc(-c3ccccc3)nc1S2 (configuration not stated) — lower, -0.32%
- COC(=O)Cn1nc(-c2ccccc2)c2cc(Cl)ccc21 — lower, -1.48%
- C/C(Cl)=C\Cn1c(Nc2cccc(C)c2)nc2c1c(=O)n(C)c(=O)n2C — lower, -1.44%
- COc1ccc(NC(=O)CNc2cc(S(=O)(=O)N3CCOCC3)ccc2N2CCOCC2)c(OC)c1 — lower, -0.63%
- CCOC(=O)C1(Cc2ccccc2C)CCCN(C(=O)CCc2c(C)noc2C)C1 (configuration not stated) — lower, 0.64%
- Cc1ccc(S(=O)(=O)N2CCN(C)CC2)cc1C(=O)NC1CCCCC1 — lower, -0.96%
- CCOC(=O)N1CCN(C(=O)c2cn(C)c3ccc(S(=O)(=O)N4CCCC4)cc3c2=O)CC1 — lower, -0.22%
- CCC(NC(=O)c1ccccc1NC(=O)c1ccccc1)C(=O)NNC(=O)CSc1nc2ccccc2o1 (configuration not stated) — lower, -0.4%
- COc1ccc(N(CC(=O)N2CCOCC2)S(=O)(=O)c2ccccc2)cc1Cl — lower, -0.37%
- COCCN(C(=O)CCC(=O)Nc1nccs1)C(C(=O)NC(C)(C)C)c1ccc(Cl)cc1 (configuration not stated) — higher, 5.62%
- CC(=O)Nc1ccc(/C(C)=N/NC(=O)CN(c2ccccc2Br)S(C)(=O)=O)cc1 — lower, 0%
- C=CCn1c(=O)c(C(=O)NCc2ccc3c(c2)OCO3)c(O)c2ccccc21 — lower, -5.37%
- CCn1c(=O)cc(SCC(=O)NCc2ccc3c(c2)OCO3)c2ccccc21 — lower, 0.19%
- COc1ccc(CN(C(=O)CSc2nnc(-c3ccc(OC)c(OC)c3)o2)c2ccc(F)cc2)cc1 — lower, -1.49%
- CSc1cccc(NC(=O)CN2C(=O)COc3ccc(S(=O)(=O)N4CCOCC4)cc32)c1 — lower, -3.64%
- O=C(c1ccc(F)cc1)c1cn(Cc2ccc(F)cc2)c2cc3c(cc2c1=O)OCCO3 — lower, -0.71%
- Cc1cc(NC(=O)CSCC(=O)NC(C)c2ccccc2)no1 (configuration not stated) — lower, -3.94%
- Cc1cc(NC(=O)COn2nnc3ccccc32)no1 — lower, -1.01%
- CCOc1ccc(C(=O)Nc2ccc(CN3CCOCC3)cc2)cc1Cl — lower, -1.37%
- CCOC(=O)c1csc(CCNC(=O)c2oc3c(Cl)cc(C)cc3c2C)n1 — lower, -3.1%
- O=c1c2ccccc2c(-c2ccc(Br)cc2)nn1Cc1ccccc1 — lower, -5.75%
- CCOC(=O)C(C)n1nc(-c2ccccc2)c2ccccc2c1=O (configuration not stated) — higher, 4.32%
- CCCn1c(C)cc(/C=C(\C#N)C(=O)OCC(=O)Nc2cc(OC)c(OC)c(OC)c2)c1C — lower, -0.86%
- COc1ccccc1N(C)C(=O)c1cc(S(=O)(=O)N2CCc3ccccc32)cn1C — lower, -2.09%
- CCOC(=O)c1c(N=CN(C)C)c(C#N)c2n1CCCC2 — higher, 5.05%
- CC1=NN(C(=O)CCCc2ccccc2)C(O)(C(F)(F)F)C1 (configuration not stated) — lower, -1.71%
- CCOC(=O)N1CCN(C(=O)c2ccc3nc4cc(Cl)ccc4c(=O)n3c2)CC1 — lower, -2.76%
- O=C(CN1CCN(c2ccc(Cl)cc2)CC1)NCc1cccs1 — lower, 0.22%
- CC1(C)SC2c3ccccc3C(=O)N2[C@@H]1C(=O)NCc1ccco1 (some centres not stated) — lower, 0.14%
- COc1ccc(S(=O)(=O)N2CCC(C(=O)NCc3ccco3)CC2)cc1C — lower, -0.27%
- O=C1NC(c2ccc(-c3ccccc3[N+](=O)[O-])o2)C(C(=O)c2ccc(Cl)cc2)C(O)(C(F)(F)F)N1 (configuration not stated) — lower, -2.76%
- COC(C(=O)NCc1ccccc1C)c1ccccc1 (configuration not stated) — lower, -1.34%
- CC(=O)CC[C@@H](C)O[C@@H]1OC(C)[C@H](O)CC1O (some centres not stated) — lower, -5.25%
- COc1cccc(CNC(=O)CCC2CCCN(C(=O)c3cc(C)[nH]n3)C2)c1 (configuration not stated) — lower, 0.78%
- COc1cccc(CNC(=O)CCC2CCCN(C(=O)c3ccc(F)c(Cl)c3)C2)c1 (configuration not stated) — lower, -1.84%

For `CCOC(=O)C1=C(CC)OC(N)=C(C#N)C1c1ccc(F)cc1F` (configuration not stated), the proliferation was 9.9% (active).
For `CCOC(=O)Nc1sc(C(=O)N(C)C)c(C)c1C(=O)OCC`, the proliferation was 7.91% (active).
For `Cn1nc(-c2ccccc2)c2cc([N+](=O)[O-])ccc21`, the proliferation was 8.71% (active).
For `Cc1ccc(S(=O)(=O)N2CCCCC2)cc1C(=O)N1CCN(CCO)CC1`, the proliferation was 12.6% (active).
For `CCn1c(=O)c([N+](=O)[O-])c(NCc2ccc3c(c2)OCO3)c2ccccc21`, the proliferation was 8.6% (active).
With `Cc1cc(NC(=O)CSc2nc3ccccc3n2CC(C)C)no1` the proliferation was 7.98% (active).
With `CCCNC(=O)CCn1nc(-c2ccccc2)c2ccccc2c1=O` the proliferation was 9.9% (active).
In the case of `OC1CN=C2Sc3ccccc3N2C1` (configuration not stated), the proliferation is reported as 5.2% (active).
In the case of `COc1cc2c(cc1OC)C(C(=O)NCc1ccco1)C1c3ccccc3CCN1C2=O` (configuration not stated), the proliferation is reported as 9.44% (active).
In the case of `COc1cccc(CNC(=O)CCC2CCCN(C(=O)c3ccoc3C)C2)c1` (configuration not stated), the proliferation is reported as 12.3% (active).
